About 83,000 compounds went through this panel and 20% of them were active in at least one assay; those are over-represented in the sample as a whole.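 Single-concentration screen, 48 h exposure, 96-well plates. Endpoint: percent growth. Below 10 = active.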 Active and inactive are the calls of the source.
Legend:
Experiment in all cases: NCI-60 one-dose screen, 48 h (100 = growth as untreated, 0 = no growth, -100 = all killed)
Settings in all cases: 10 µM unless noted
SK-MEL-2 melanoma = test system: SK-MEL-2 melanoma
EKVX NSCLC = test system: EKVX NSCLC
SN12C renal = test system: SN12C renal
UO-31 renal = test system: UO-31 renal
TK-10 renal = test system: TK-10 renal
ACHN renal = test system: ACHN renal
CAKI-1 renal = test system: CAKI-1 renal
A498 renal = test system: A498 renal
CCRF-CEM leukemia = test system: CCRF-CEM leukemia
MOLT-4 leukemia = test system: MOLT-4 leukemia

Structure (SMILES)	growth (SK-MEL-2 melanoma)	growth (EKVX NSCLC)	growth (SN12C renal)	growth (UO-31 renal)	growth (TK-10 renal)	growth (ACHN renal)	growth (CAKI-1 renal)	growth (A498 renal)	growth (CCRF-CEM leukemia)	growth (MOLT-4 leukemia)
COc1ccc(-n2c(NC(=O)N3CCN(C)CC3)c(C#N)c3ccccc32)cc1	72.9% (inactive)	12.3% (inactive)	23% (inactive)	-15.6% (active)	12.4% (inactive)	21.9% (inactive)	15% (inactive)	139% (inactive)	60.5% (inactive)	43.9% (inactive)
COc1ccc(-c2nc3ccccc3n2CC(=O)N=Nc2c(O)[nH]c3ccc(Br)cc23)cc1	85.4% (inactive)	85% (inactive)	97% (inactive)	66.7% (inactive)	94.8% (inactive)	87.8% (inactive)	74.9% (inactive)	139% (inactive)	67.2% (inactive)	37.2% (inactive)
Clc1ccc(-c2nc3ccc(-c4nnc(SCc5ccccc5)o4)cc3[nH]2)cc1	75.3% (inactive)	-24.4% (active)	-57.9% (active)	49.3% (inactive)	90.6% (inactive)	45% (inactive)	37.5% (inactive)	112% (inactive)	34.1% (inactive)	27.7% (inactive)
COc1sc(/C=N/NC(=O)c2[nH]c3ccc(Br)cc3c2-c2ccccc2)cc1Br	15.4% (inactive)	13.5% (inactive)	5.93% (active)	31.1% (inactive)	64.6% (inactive)	7.58% (active)	15.2% (inactive)	134% (inactive)	6.23% (active)	-2.1% (active)
CS(=O)(=O)Nc1cccc(-n2cnc3cc(-c4ccc(O)cc4)ccc32)c1	27.2% (inactive)	51.6% (inactive)	41.1% (inactive)	44.3% (inactive)	93% (inactive)	49.7% (inactive)	30.6% (inactive)	149% (inactive)	22.2% (inactive)	24.4% (inactive)
Cc1ccc(C(C)C)cc1Oc1cccc(-c2c(-c3ccc(C(F)(F)F)cc3)ncn2C2CCNCC2)n1	-93.1% (active)	-91% (active)	-92.1% (active)	-97.4% (active)	-94.9% (active)	-100% (active)	-98.1% (active)	-86.2% (active)	-73.8% (active)	-80.3% (active)
CC[C@]12C=CCN3CC[C@]4(C(=C(C(=O)OC)C1)Nc1cc(OC)c([C@@H]5[C@H]6O[C@H]6[C@@]6(CC)CC(C(=O)OC)=C7Nc8cc(OC)ccc8[C@@]78CCN5[C@@H]68)cc14)[C@@H]32	83.1% (inactive)	51.7% (inactive)	50% (inactive)	69.5% (inactive)	72.5% (inactive)	44% (inactive)	43.4% (inactive)	141% (inactive)	30.8% (inactive)	18.4% (inactive)
C=CCSc1nnc(-c2c(C)nc3sccn23)o1	104% (inactive)	76.4% (inactive)	96.8% (inactive)	71.8% (inactive)	124% (inactive)	88.5% (inactive)	77.9% (inactive)	96.9% (inactive)	90.3% (inactive)	116% (inactive)
N#Cc1ccc(C(=O)CSc2nc3c(c(Nc4ccc(S(N)(=O)=O)cc4)n2)CCC3)cc1	87.4% (inactive)	49.8% (inactive)	35.3% (inactive)	66.8% (inactive)	55.2% (inactive)	10.9% (inactive)	39.1% (inactive)	137% (inactive)	81.1% (inactive)	73.3% (inactive)
COc1cc(CNC(=O)[C@]23CCC(C)(C)CC2C2=CCC4[C@@]5(C)CCC(OC(C)=O)C(C)(C)C5CC[C@@]4(C)[C@]2(C)CC3)ccc1OCc1cn(-c2ccc(Cl)cc2Cl)nn1 (stereo not given in full)	99.8% (inactive)	86.5% (inactive)	94.1% (inactive)	80.2% (inactive)	134% (inactive)	101% (inactive)	77.9% (inactive)	146% (inactive)	98.2% (inactive)	104% (inactive)
Nc1cc2ccccc2c(=O)n1NC(=O)c1ccccc1	105% (inactive)	87.6% (inactive)	100% (inactive)	58.3% (inactive)	127% (inactive)	93.4% (inactive)	83.8% (inactive)	145% (inactive)	98.9% (inactive)	93.9% (inactive)
CC(=O)c1c2c(c3ccc4c5ccccc5ccc4n13)C(=O)c1ccccc1C2=O	93.3% (inactive)	77% (inactive)	89.9% (inactive)	59.3% (inactive)	118% (inactive)	75.6% (inactive)	85.6% (inactive)	189% (inactive)	99.9% (inactive)	90.6% (inactive)
COc1cc2cc(C(=O)N3C[C@@H](CCl)c4c3cc(OC(=O)N(C)CCSSCCN3CCOCC3)c3ccccc43)[nH]c2c(OC)c1OC	-86.8% (active)	-40.1% (active)	-48.4% (active)	-28.2% (active)	-40% (active)	-18.9% (active)	-45.3% (active)	-15.9% (active)	-15.9% (active)	-18.2% (active)
CCOc1ccccc1[C@H]1C(C(=O)c2ccc(Cl)cc2)C2(N[C@@H]1c1ccccc1)C(=O)Nc1ccc(Br)cc12 (stereo not given in full)	-66.8% (active)	3.88% (active)	-86.6% (active)	5.4% (active)	27% (inactive)	1.27% (active)	7.21% (active)	-22.5% (active)	4.88% (active)	-23.2% (active)
N#Cc1ccc(C(=O)NNC(=O)CSc2nc3sc4c(c3c(=O)n2-c2ccc(Cl)cc2)CCCC4)cc1	94.2% (inactive)	54.3% (inactive)	41.7% (inactive)	42.7% (inactive)	115% (inactive)	71.2% (inactive)	53.1% (inactive)	89.2% (inactive)	48.9% (inactive)	46.3% (inactive)
COc1ccc(SC2c3cc(OC)ccc3Oc3nc(N)c(C#N)c(N)c32)cc1 (stereo not given)	94.5% (inactive)	76.3% (inactive)	73.7% (inactive)	39.7% (inactive)	110% (inactive)	76.3% (inactive)	79.1% (inactive)	107% (inactive)	4.16% (active)	55.4% (inactive)
C/C(=N/O)c1ccc(NC(=O)CSc2nnc(-c3ccc4nc(-c5ccc(Cl)cc5)[nH]c4c3)o2)cc1	65.1% (inactive)	99.8% (inactive)	28.8% (inactive)	87.7% (inactive)	121% (inactive)	77.3% (inactive)	97% (inactive)	158% (inactive)	32.5% (inactive)	19.6% (inactive)
Cn1cc(-c2cc(N)n3nc(-c4c[nH]c5ccc(F)cc45)cc3n2)c2cccnc21	86.8% (inactive)	-64.9% (active)	-80.6% (active)	-75.8% (active)	-68.7% (active)	-93.8% (active)	-70.7% (active)	-74.8% (active)	-34.6% (active)	-30.1% (active)
COc1ccccc1NC(=O)c1ccc(NC(=O)CCl)s1	37.1% (inactive)	59.7% (inactive)	-52.8% (active)	-20.5% (active)	-6.19% (active)	10.2% (inactive)	-13.1% (active)	73.1% (inactive)	-18.9% (active)	-19.5% (active)
COC(=O)c1c(C(=O)OC)c2ccc3c4ccccc4ccc3n2c1C(=O)OC	108% (inactive)	97% (inactive)	95.6% (inactive)	87.8% (inactive)	103% (inactive)	109% (inactive)	107% (inactive)	129% (inactive)	101% (inactive)	114% (inactive)
O=C(NNC(=S)NC(=O)c1ccccc1)c1ccc(OCc2nc3ccc(Cl)cc3[nH]2)cc1	-47.3% (active)	-53% (active)	-80.2% (active)	-76.1% (active)	11.2% (inactive)	-43% (active)	-1.67% (active)	-55% (active)	2.87% (active)	2.46% (active)
COc1cc(/C=C/C(=O)c2ccc(S(=O)(=O)NCCNc3nc(N(C)C)nc(N4CCOCC4)n3)cc2)cc(OC)c1OC	81.4% (inactive)	36.3% (inactive)	-22% (active)	12.8% (inactive)	13.5% (inactive)	-100% (active)	39.4% (inactive)	51.9% (inactive)	-27.9% (active)	-40.2% (active)
COc1cc2cc(C(=O)N3C[C@@H](CCl)c4c3cc(OC(=O)N(CCC(=O)N3CCN(C)CC3)[C@H]3CCSSC3)c3ccccc43)[nH]c2c(OC)c1OC	-85% (active)	-67.7% (active)	-10.3% (active)	-26.9% (active)	8.66% (active)	-6.81% (active)	13.7% (inactive)	-19.6% (active)	32% (inactive)	-9.57% (active)
O=C(N/N=C/c1ccc(Cl)cc1)c1ccc(OCc2nc3ccc(Cl)cc3[nH]2)cc1	47.7% (inactive)	32.1% (inactive)	30.4% (inactive)	11.1% (inactive)	12.4% (inactive)	28.6% (inactive)	73.6% (inactive)	129% (inactive)	66.7% (inactive)	15% (inactive)
O=C(OCCOCCO)N(c1cccc(Br)c1)c1nc(SCCN2CCOCC2)nc2c1cnn2CC(Cl)c1ccc(Br)cc1 (stereo not given)	-60.3% (active)	26.6% (inactive)	20.3% (inactive)	-3.09% (active)	40.5% (inactive)	2.9% (active)	27.8% (inactive)	45.5% (inactive)	-18.4% (active)	-24.3% (active)

Reference: PubChem BioAssay (NCI)
